The supplement of paper PMC10037445
The full ranking holds about 2,900 compounds; the median of “IRF Lucia reporter activity, fold change vs agonist alone” is about 0.9, and the highest 2% start at about 2.8. The entries come from a sample that favours the highest values as a whole.

Experiments:
[1] = test system: RAW-Dual; test: IRF Lucia reporter activity, fold change vs agonist alone; higher = enhanced IRF activity; conditions: library stock concentration (final ~1000-fold dilution): 10 mM; cytotoxicity flag (confluency mask): not cytotoxic; agonist: MPLA (TLR4) […]
Outline: (§1)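 After 50 nL of library stock was delivered by pin tool to RAW-Dual macrophages (50,000 cells/well, DMEM, 384-well plates), a PRR agonist was added 1 h later and the plates were kept at 37 °C, 5% CO2. Twenty hours later, IRF was read from supernatant by QuantiLuc luminescence and NF-κB by QuantiBlue absorbance at 620 nm. Reporter activity is stated as fold change over agonist-alone wells. Wells with IncuCyte confluency under 70% of agonist controls in both mask sets were counted as cytotoxic.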

[2] = test system: RAW-Dual; test: IRF Lucia reporter activity, fold change vs agonist alone; cytotoxicity flag (confluency mask): not cytotoxic; higher = enhanced IRF activity
Outline: as §1

[3] = test system: RAW-Dual; test: IRF Lucia reporter activity, fold change vs agonist alone; cytotoxicity flag (confluency mask): cytotoxic (confluency <70% of control); higher = enhanced IRF activity
Outline: as §1

[4] = agonist: 3'3'-cGAMP (STING) 10 ug/mL

COc1ccc2c(OC3CC4C(=O)NC5(C(=O)NS(=O)(=O)C6CC6)CC5/C=C\CCCCN(C)C(=O)C4C3)cc(-c3nc(C(C)C)cs3)nc2c1C (stereo unspecified)
IRF Lucia reporter activity [1]: 1.05

Cc1ccc(/C(=C\CN2CCCC2)c2ccccn2)cc1.Cl.O (library stock concentration (final ~1000-fold dilution): 10 mM)
IRF Lucia reporter activity [2, 4]: 0.877
IRF Lucia reporter activity ([2]; agonist: LPS (TLR4) 0.1 ug/mL): 0.728

Cc1ccc(/C(=C\CN2CCCC2)c2ccccn2)cc1.Cl.O
IRF Lucia reporter activity [1]: 1.09

CC(C)(O)c1cc(Nc2cc(Oc3cn(C4CC4)nc3C3CCOCC3)ccn2)ccn1 (library stock concentration (final ~1000-fold dilution): 10 mM)
IRF Lucia reporter activity [2, 4]: 1.14
IRF Lucia reporter activity ([2]; agonist: LPS (TLR4) 0.1 ug/mL): 1.53

NC1CCCN(c2c(/C=C3\SC(=O)NC3=O)cccc2-c2ccccc2)C1 (stereo unspecified)
IRF Lucia reporter activity [1]: 1.1

NC1CCCN(c2c(/C=C3\SC(=O)NC3=O)cccc2-c2ccccc2)C1 (stereo unspecified) (library stock concentration (final ~1000-fold dilution): 10 mM)
IRF Lucia reporter activity [2, 4]: 0.968
IRF Lucia reporter activity ([2]; agonist: LPS (TLR4) 0.1 ug/mL): 1.16

CS(=O)(=O)CCNCc1ccc(-c2ccc3ncnc(Nc4ccc(OCc5cccc(F)c5)c(Cl)c4)c3c2)o1 (library stock concentration (final ~1000-fold dilution): 10 mM)
IRF Lucia reporter activity [2, 4]: 0.277
IRF Lucia reporter activity ([2]; agonist: LPS (TLR4) 0.1 ug/mL): 1.43

CS(=O)(=O)CCNCc1ccc(-c2ccc3ncnc(Nc4ccc(OCc5cccc(F)c5)c(Cl)c4)c3c2)o1.Cc1ccc(S(=O)(=O)O)cc1.Cc1ccc(S(=O)(=O)O)cc1.O
IRF Lucia reporter activity [1]: 1.8

CS(=O)(=O)CCNCc1ccc(-c2ccc3ncnc(Nc4ccc(OCc5cccc(F)c5)c(Cl)c4)c3c2)o1.Cc1ccc(S(=O)(=O)O)cc1.Cc1ccc(S(=O)(=O)O)cc1 (library stock concentration (final ~1000-fold dilution): 10 mM)
IRF Lucia reporter activity [2, 4]: 0.264
IRF Lucia reporter activity ([2]; agonist: LPS (TLR4) 0.1 ug/mL): 3.36

CS(=O)(=O)CCNCc1ccc(-c2ccc3ncnc(Nc4ccc(OCc5cccc(F)c5)c(Cl)c4)c3c2)o1.Cc1ccc(S(=O)(=O)O)cc1.Cc1ccc(S(=O)(=O)O)cc1.O (library stock concentration (final ~1000-fold dilution): 10 mM)
IRF Lucia reporter activity [2, 4]: 0.259
IRF Lucia reporter activity ([2]; agonist: LPS (TLR4) 0.1 ug/mL): 2.46

CS(=O)(=O)CCNCc1ccc(-c2ccc3ncnc(Nc4ccc(OCc5cccc(F)c5)c(Cl)c4)c3c2)o1
IRF Lucia reporter activity [1]: 1.6

CS(=O)(=O)CCNCc1ccc(-c2ccc3ncnc(Nc4ccc(OCc5cccc(F)c5)c(Cl)c4)c3c2)o1.Cc1ccc(S(=O)(=O)O)cc1.Cc1ccc(S(=O)(=O)O)cc1
IRF Lucia reporter activity [1]: 1.28

COc1cc(F)c(C(C)C)cc1-c1ccc(C(F)(F)F)cc1CN1C(=O)OC(c2cc(C(F)(F)F)cc(C(F)(F)F)c2)C1C (stereo unspecified)
IRF Lucia reporter activity [1]: 1.1

COc1cc(F)c(C(C)C)cc1-c1ccc(C(F)(F)F)cc1CN1C(=O)OC(c2cc(C(F)(F)F)cc(C(F)(F)F)c2)C1C (stereo unspecified) (library stock concentration (final ~1000-fold dilution): 10 mM)
IRF Lucia reporter activity [2, 4]: 1.12
IRF Lucia reporter activity ([2]; agonist: LPS (TLR4) 0.1 ug/mL): 1.14

Cc1ccc(NC(=O)c2ccc(CN3CCN(C)CC3)cc2)cc1Nc1nccc(-c2cccnc2)n1
IRF Lucia reporter activity [1]: 1.29

CC(C)(O)CNc1nc(Nc2ccnc(C(F)(F)F)c2)nc(-c2cccc(C(F)(F)F)n2)n1 (library stock concentration (final ~1000-fold dilution): 10 mM)
IRF Lucia reporter activity [2, 4]: 1
IRF Lucia reporter activity ([2]; agonist: LPS (TLR4) 0.1 ug/mL): 1.29

Nc1ncc(-c2ccnc(Nc3ccncc3)n2)c(CC2CC2)n1 (library stock concentration (final ~1000-fold dilution): 10 mM)
IRF Lucia reporter activity [3, 4]: 0.336
IRF Lucia reporter activity ([3]; agonist: LPS (TLR4) 0.1 ug/mL): 3.92

CC(C)(O)CNc1ncc(-c2ccnc(Nc3ccncc3)n2)c(CC2CC2)n1 (library stock concentration (final ~1000-fold dilution): 10 mM)
IRF Lucia reporter activity [2, 4]: 0.364
IRF Lucia reporter activity ([2]; agonist: LPS (TLR4) 0.1 ug/mL): 10.3

CC(C)(O)CNc1ncc(-c2ccnc(Nc3ccnc(Cl)c3)n2)c(CC2CC2)n1 (library stock concentration (final ~1000-fold dilution): 10 mM)
IRF Lucia reporter activity [2, 4]: 0.0702
IRF Lucia reporter activity ([2]; agonist: LPS (TLR4) 0.1 ug/mL): 3.2

Cc1nc(N)sc1-c1ccnc(Nc2ccc(N3CCOCC3)cc2)n1
IRF Lucia reporter activity [1]: 0.0284

Cc1nc(N)sc1-c1ccnc(Nc2ccc(N3CCOCC3)cc2)n1 (library stock concentration (final ~1000-fold dilution): 10 mM)
IRF Lucia reporter activity [2, 4]: 0.0149
IRF Lucia reporter activity ([2]; agonist: LPS (TLR4) 0.1 ug/mL): 0.023

Cc1ccc(NC(=O)c2ccc(CN3CCN(C)CC3)cc2)cc1Nc1nccc(-c2cccnc2)n1 (library stock concentration (final ~1000-fold dilution): 10 mM)
IRF Lucia reporter activity [2, 4]: 0.549
IRF Lucia reporter activity ([2]; agonist: LPS (TLR4) 0.1 ug/mL): 0.944

COc1cc(N2CCN(C)CC2)ccc1Nc1nccc(-c2cn(C)c3cnccc23)n1
IRF Lucia reporter activity [1]: 0.246

COc1cc(N2CCN(C)CC2)ccc1Nc1nccc(-c2cn(C)c3cnccc23)n1 (library stock concentration (final ~1000-fold dilution): 10 mM)
IRF Lucia reporter activity [2, 4]: 0.0231
IRF Lucia reporter activity ([2]; agonist: LPS (TLR4) 0.1 ug/mL): 0.154

Cc1c(NC(=O)OCC2COCCN2)cn2ncnc(Nc3ccc4c(cnn4Cc4cccc(F)c4)c3)c12 (stereo unspecified)
IRF Lucia reporter activity [1]: 1.3

Cc1c(NC(=O)OCC2COCCN2)cn2ncnc(Nc3ccc4c(cnn4Cc4cccc(F)c4)c3)c12 (stereo unspecified) (library stock concentration (final ~1000-fold dilution): 10 mM)
IRF Lucia reporter activity [2, 4]: 0.267
IRF Lucia reporter activity ([2]; agonist: LPS (TLR4) 0.1 ug/mL): 1.28
